A short description of the test: Confirmation Concentration-Response Assay for lipid storage modulators: for probe SAR round 2. The following applies: Drosophila S3 cells, BODIPY lipid droplet fluorescence, 18-24 h. The source says:
NIH Molecular Libraries Probe Production Centers Network [MLPCN] NIH Chemical Genomics Center [NCGC] MLPCN Grant: 1 R03 MH085686-01 Assay Submitter (PI): Beller, Mathias; Max-Planck-Institut fur Biophysikalische Chemie NCGC Assay Overview: Storing lipids as a reservoir for energy or the anabolism of elementary metabolites is a common feature of probably all cells and is conserved from bacteria to humans. The universal cellular lipid storage organelle is the so-called lipid storage droplet (LD). Although ubiquitous, LDs share a simple structure composed of a hydrophobic core that harbors the storage lipids, which is shielded by a droplet-specific phospholipid monolayer to which proteins are attached. […]
We dispensed 4 uL of cells at 1.25 x 10^6 cells/mL into LoBase Aurora COC 1,536-well plates (black walled, clear bottom) with a bottle-valve solenoid-based dispenser (Aurora) to obtain 5,000 cells/well. […] Fluorescence was detected by excitation of the fluorophores with a 488-nm laser on an Acumen Explorer (TTP Lab Tech). […] Cells were detected using channel 3 (575- 640 nm) with 5-um width and 100-um depth filters. The ratio of the total intensity in PMT channel 1 over total intensity of channel 3 was also calculated. […]

Results filed as inconclusive are left out. Activity calls are given as the source filed them. The call rests on the fitted dose curve; in most records, active means well fitted inhibition curve with a large enough effect; inconclusive means small, poorly fitted or top-dose-only effect, or another doubt; inactive means flat fitted curve, though single readings scatter.

`CCC/C=C/C/C=C/C=C/C=N/NN=O`: the Potency was 2810 nM (active).

The values above are taken from PubChem BioAssay AID504432 (National Center for Advancing Translational Sciences (NCATS), 2011).
